The entries come from a sample that favours the strongest signals as a whole.

The values below come from the supplement of paper PMC8728848.

Assay in all cases: glycan array binding signal (z-score within array); higher = stronger binding
Common to all, as to details: glycan notation: IUPAC condensed, linker removed

The target of one assay is Gal3S(b1-4)Glc6S. A digest of the protocol:
(§1)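 Glycan array data were curated from 3228 arrays in the Consortium for Functional Glycomics database and kept only where the protein sequence was available. Glycan names were converted to IUPAC-condensed notation, and columns mapping to the same glycan were averaged. The binding signal is a within-array Z-score, averaged across arrays of the same protein sequence at different concentrations or buffers and across linkers. Negative Z-scores can be read as non-binding.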

In a further assay the target is GalNAc(a1-3)Gal. A digest of the protocol:
as §1

In assay [1] the target is GalNAc(b1-3)Gal(a1-4)Gal(b1-4)GlcNAc. A digest of the protocol:
as §1

The next assay deals with GalNAc(b1-4)Gal(b1-4)Glc. The procedure, abridged: as §1
The next assay addresses GalNAc3S(b1-4)GlcNAc3S. The procedure, abridged:
as §1

A further assay concerns the target GlcA(b1-3)Gal. A digest of the protocol:
as §1

The target of assay [2] is GlcNAc(a1-4)Gal(b1-4)GlcNAc(b1-3)Gal(b1-4)Glc. A digest of the protocol: as §1
Assay [3] concerns the target GlcNAc(a1-4)Gal(b1-4)GlcNAc(b1-3)Gal(b1-4)[Fuc(a1-3)]GlcNAc(b1-3)Gal(b1-4)[Fuc(a1-3)]GlcNAc. The procedure, abridged:
as §1

The target of assay [4] is GlcNAc(b1-3)Gal(b1-4)GlcNAc(b1-2)Man(a1-3)[GlcNAc(b1-3)Gal(b1-4)GlcNAc(b1-2)Man(a1-6)]Man(b1-4)GlcNAc(b1-4)[Fuc(a1-6)]GlcNAc. The procedure, abridged: as §1
For assay [5], the target named is GlcNAc(b1-3)Gal(b1-4)GlcNAc(b1-3)Gal(b1-4)GlcNAc(b1-3)Gal(b1-4)GlcNAc(b1-2)Man(a1-3)[GlcNAc(b1-3)Gal(b1-4)GlcNAc(b1-3)Gal(b1-4)GlcNAc(b1-3)Gal(b1-4)GlcNAc(b1-2)Man(a1-6)]Man(b1-4)GlcNAc(b1-4)GlcNAc. A digest of the protocol:
as §1

Assay [6] deals with GlcNAc(b1-3)Gal(b1-4)GlcNAc(b1-6)[Gal(b1-3)]GalNAc. A digest of the protocol: as §1
Assay [7] concerns the target GlcNAc(b1-4)Gal(b1-4)GlcNAc. The procedure, abridged: as §1
The next assay deals with Kdn(a2-3)Gal(b1-3)GalNAc. The procedure, abridged: as §1
Assay [8] has as its target Man(a1-2)Man(a1-2)Man(a1-3)Man. A digest of the protocol: as §1
For assay [9], the target named is Man(a1-3)[Man(a1-6)]Man(a1-6)[Man(a1-3)]Man(b1-4)GlcNAc(b1-4)GlcNAc. A digest of the protocol: as §1
For assay [10], the target named is Neu5Ac(a2-3)Gal(b1-3)GlcNAc(b1-3)Gal(b1-3)GlcNAc. A digest of the protocol: as §1
Assay [11] concerns the target Neu5Ac(a2-3)Gal(b1-3)[Fuc(a1-4)]GlcNAc(b1-3)Gal(b1-4)[Fuc(a1-3)]GlcNAc. A digest of the protocol:
as §1

The target of another assay is Neu5Ac(a2-3)Gal(b1-4)Glc. A digest of the protocol: as §1
The target of assay [12] is Neu5Ac(a2-3)Gal(b1-4)GlcNAc(b1-3)Gal(b1-4)GlcNAc(b1-3)Gal(b1-4)GlcNAc. The procedure, abridged: as §1
The target in assay [13] is Neu5Ac(a2-3)Gal(b1-4)GlcNAc(b1-3)[Neu5Ac(a2-3)Gal(b1-4)GlcNAc(b1-6)]GalNAc. The procedure, abridged:
as §1

B1: PX9937F-bfa-516-16-516 (Bacteroides fragilis) (protein)
chain: LDIDPTSSIADSNYWKTEAQFSTFNVGLHALLRECSFNFFLLGEPRADIYGDVPFGGEATQGMERLPFNTINKENTGISNFAGMYKVINQINLMIAKTKETTVLSEAGKNYYLGEAYGMRAYLYFHLLRSWGDVILYLDYTNGASLDLSNLSKAASPAEEVMKQIKEDITASEKGFGSDYSFKYGRYYWSMAATQMLKGEVYLWSGRQMGGGTADYTTAKTALQSIVSNANVSLQDDFSKVFAYNNKDNSEIIFSIRNAKDEYNMWDDRFRQNLVPQQAYMTSTYCNKEGVSFKDLPEGQLNGLIRLQIRYDLYNKAFRDGDTRKDASMTAVYQKQQDGTVKYIAPFCNKYQGVLLDGASQRSFLNDYPIYRYADCLLLLAEAKALLGEDPTAEINQVRERAYGKEFFEANKATLAYPNDKGDFYTDNKYMSGDEDPLEAILKERMREFMFEGKRWYDLRLLGADYVTKRTSAVATRLLWPINESVLTDNPALKQTPGYQN
For B1, the “glycan array binding signal (z-score)” value with Gal3S(b1-4)Glc6S was -0.009; with GalNAc(a1-3)Gal it was 0.114; in assay [1] it was 1.48; with GalNAc(b1-4)Gal(b1-4)Glc, 1.77; with GalNAc3S(b1-4)GlcNAc3S, -0.23; with GlcA(b1-3)Gal, -0.361. Moreover, the “glycan array binding signal (z-score)” value in assay [2] is -0.323; in [3], 0.511; in assay [4] it was 1.82; in [5], 0.988; in [6], -0.127; in assay [7] it was -0.271. Moreover, the “glycan array binding signal (z-score)” value with Kdn(a2-3)Gal(b1-3)GalNAc was -0.345; in [8], -0.273; in assay [9], 0.247; in assay [10], -0.249; in assay [11], -0.15; with Neu5Ac(a2-3)Gal(b1-4)Glc it was -0.325. Besides, the results for the “glycan array binding signal (z-score)” value in assay [12] and in assay [13] were -0.282 and -0.202, respectively.
